HCMV antiviral: qHTS Assay for inhibitors of the human cytomegalovirus (HCMV). activity change, negative = inhibition, % at 57.5 µM. actives 4.5% (n = 410,000). HFF cells, HCMV-luciferase reporter, 72 h; active compounds read low; in the data active = activity change below about -60%; inconclusive = no clear call, values can overlap the other calls; inactive = above about -39%
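Human foreskin fibroblasts infected with luciferase-reporter HCMV at MOI 1 PFU/cell, compounds at two doses. Luciferase measured 72 h post infection; normalized to buffer-only basal and Salinomycin (10uM) controls.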
Marburg entry inh: qHTS for inhibitors of binding or entry into cells for Marburg Virus; AID 540276, 2011; Potency, µM (highest dose often 37.8 µM), for inactives: at the highest dose activity change, negative = inhibition, actives largely listed as inhibitors; Marburg virus pseudotyped entry inhibition, cell reporter; actives 1.8% (n = 300,000); calls by dose curve; tested in HEK293 cells; also: potency is read from the fitted curve at half-maximal effect
VACV Venus inh: qHTS for Stage-Specific Inhibitors of Vaccinia Orthopoxvirus: Venus Reporter Primary qHTS; AID 720580, 2013; Potency, µM (titrated, usually from 36.5 µM), for the others: at the highest dose activity change, negative = inhibition, most hits filed as inhibitors; actives 0.46% (n = 330,000); Vaccinia virus Venus reporter expression, fluorescence; calls by dose curve; tested in A549 cells; also: potency is read from the fitted curve at half-maximal effect; nearly all actives have a fitted effect of over 30% in size
FMDV antiviral: High Throughput Screening for Foot and Mouth Disease Virus Antivirals; FMDV antiviral cell-based qHTS; Potency, µM (doses to about 57.9 µM), for inactives: at the top dose activity change, negative = inhibition, usual class: inhibitors; actives 1.2% (n = 410,000); calls by dose curve; tested in HEK293T cells; also: read-out not given here; potency is read from the fitted curve at half-maximal effect; nearly all actives have a fitted effect of over 45% in size
Lassa entry inh: qHTS for Inhibitors of binding or entry into cells for Lassa Virus; Lassa virus pseudotype entry inhibition, cell reporter; Potency, µM (titrated, usually from 37.9 µM), for inactives: top-dose activity change, negative = inhibition, hits mostly inhibitors; actives 1.2% (n = 300,000); AID 540256, 2011; calls by dose curve; tested in HEK293 cells; also: potency is read from the fitted curve at half-maximal effect; nearly all actives have a fitted effect of over 50% in size
Vaccinia mCherry: qHTS for Stage-Specific Inhibitors of Vaccinia Orthopoxvirus: mCherry Reporter Primary qHTS. actives 0.63% (n = 310,000). Potency, µM (titrated, usually from 36.5 µM), inactives show at the highest dose activity change, negative = inhibition, usual class: inhibitors. Vaccinia virus mCherry reporter infection, fluorescence; calls by dose curve; tested in A549 cells; also: potency is read from the fitted curve at half-maximal effect; nearly all actives have a fitted effect of over 35% in size
An asterisk follows results filed as active; i = inactive; ? = inconclusive; · = no result shown; [ ] = dose if it differs, or a comment. This is a sample that favours compounds with a hit; in the whole collection about 6.5% have one here. % is scaled to controls: 0 for no effect and ±100 for the full control effect.

SMILES	HCMV antiviral	Marburg entry inh	VACV Venus inh	FMDV antiviral	Lassa entry inh	Vaccinia mCherry
O=C(Nc1cccc2ncccc12)c1cc([N+](=O)[O-])ccc1Cl	-88*	7%[46.1 µM]	-12%	?	1%[46.1 µM]	-14%
CCCCN(CCCC)c1ccc(C=Nc2ccc(/C=C/c3ccnc4ccccc34)cc2)cc1C	·	·	-14%	·	·	-17%
Cc1ccc(-c2csc3nc4ccc(C(=O)NCCO)cc4c(=O)n23)cc1	-90*	·	-10%	-19%	·	-1%
CCOc1ccc(N(CC(=O)Nc2ccc(OC)cc2)S(=O)(=O)c2ccc(Cl)cc2)cc1	4	·	4%	-10%	-12%[46.1 µM]	-12%
CCN(CC)S(=O)(=O)c1ccc(C(=O)NCc2ccc(C)cc2)cc1	-2	-26%[46.1 µM]	-14%	-3%	18µM*	-11%
COc1ccc(-n2nnc3c(SC(C(C)=O)C(=O)N(C)C)ncnc32)cc1 (stereo not given)	-15	·	·	32µM*	·	·
O=C(NCc1ccco1)c1ccc2c(c1)N(Cc1ccc(Cl)cc1)C(=O)c1ccccc1S2	-37	·	-13%	-3%	-27%[46.1 µM]	-7%
CC(=N)C1=C(O)CC(c2ccccc2)CC1=O (stereo not given)	-99*	0%[46.1 µM]	-8%	2%	12%	20%
COC(=O)[C@]1(C#N)CC(=O)N([C@H](c2ccccc2)[C@@H](O)c2ccccc2)[C@@H]1c1ccccc1	-18	·	·	·	·	·
C[C@@H]1CC=C[C@H]2[C@H]1C(=O)N(Cc1ccccc1)[C@H]2c1ccc2ccccc2c1	-36	·	-15%	?	·	?
O=c1[nH]c(=S)[nH]c(O)c1N=Nc1ccc2c(c1)OCCO2	?	11µM*	4%	-57%	?	-7%
COc1ccc2cc3c(N)nn(C(=O)c4cccc([N+](=O)[O-])c4)c3nc2c1	-86*	?	-12%	1%	?	-22%
Cc1cc(N/N=C/c2ccccc2F)nc(NCc2ccccc2)n1	1	?	-17%	-10%	2%	-2%
C=CCOc1ccccc1CN1CCC(C(=O)Nc2cccc(-c3ccn[nH]3)c2)CC1	-64*	·	·	-20%	·	·
C=CCOC(=O)C1=C(C)Nc2ncnn2C1c1cc(Br)ccc1F (stereo not given)	-28	?	·	13µM*	-26%	·
Cc1ccc2c(c1)N(C=Nc1c(C)cccc1Cl)C(c1ccccc1)c1cccn1-2 (stereo not given)	9	·	·	·	·	·
CC(=O)Nc1cccc(NC(=O)CSc2ccc(-c3ccccn3)nn2)c1	?	-23%	?	7%	?	?
C[C@@H]1CN(Cc2ccc3c(c2)CN(Cc2cccn2-c2cccnc2)CCO3)C[C@H](C)O1	·	·	-14%	-4%	·	-19%
Cc1ccc(S(=O)(=O)CCC(=O)Nc2nnc(-c3cccs3)o2)cc1	-7	7%	?	-10%	?	10µM*
CN(C)c1ccc(C(CNC(=O)c2ccccc2F)N2CCc3ccccc32)cc1 (stereo not given)	-13	·	-7%	6%	-1%[46.1 µM]	-3%
CC(=O)c1c(C)oc2ccc(N(C(C)=O)S(=O)(=O)c3ccc(Cl)c([N+](=O)[O-])c3)cc12	10	-24%[46.1 µM]	-6%	35µM*	-29%	·
Cc1c(Cl)cccc1Nc1nc(N)nc(CSc2ncccn2)n1	-94*	-19%	·	56%	3%	·
CCOC(=O)c1ccc(-n2c(CCC(=O)O)ccc2-c2ccc(Br)cc2)cc1	28	-2%[46.1 µM]	-2%	-13%	-13%[46.1 µM]	-1%
COc1ccc(Nc2c3c(nc4ccc(NC(=O)c5ccc(F)cc5)cc24)CCCC3)cc1OC	-39	?	-21%	-16%	-26%[46.1 µM]	-16%
Cc1ccccc1NC(=O)Cn1c(SCC(=O)Nc2ccc(F)cc2)nc2ccccc21	-64*	·	-22%	-16%	-25%[46.1 µM]	-10%
SMILES	HCMV antiviral	Marburg entry inh	VACV Venus inh	FMDV antiviral	Lassa entry inh	Vaccinia mCherry
C=C1C(=O)OC2C1CCC(C)C1(O)C=CC(=O)C21C (stereo not given)	-108*	·	-26%	40µM*	·	?
CC(=O)N1CCN(c2c(F)c(F)c(C(F)(F)F)c(F)c2F)CC1	-61*	?	-25%	?	6%	-23%
OCC1(CCCc2ccccc2)CCN(Cc2cnc(N3CCOCC3)s2)CC1	-11	?	-17%	?	11µM*	-19%
CC(C)=CCC/C(C)=C/CNC(=O)C[C@H]1C[C@H](C(=O)N2CCOCC2)[C@@]2(C)c3[nH]c4cc(-c5ccco5)ccc4c3CCN2C1=O	·	·	11µM*	?	·	?
CSC1=C(C#N)C(c2ccc(Cl)cc2)C2=C(CC(C)(C)CC2=O)N1 (stereo not given)	-68*	?	9%	-8%	?	-3%
Cc1ccc(/C=C/C(O)=C2/C(=O)N(C)C3(C)CC2c2ccccc2O3)cc1 (stereo not given)	-98*	?	?	14µM*	-12%	?
CCN1CCN(C(=O)c2cc(-c3ccc(Cl)s3)nc3ccccc23)CC1	-4	·	·	0%	·	·
COCCCNCCCOc1ccc(C)cc1Br	-63*	?	2%	-8%	?	-5%
Cc1ccc2c(c1)Oc1ccc([N+](=O)[O-])cc1C(=O)N2	-2	?	-5%	-12%	8%[46.1 µM]	-10%
Cc1cc(S(=O)(=O)NCc2cccnc2)ccc1F	-9	4%[46.1 µM]	-9%	17%	?	i
CCCCCC(CC(=O)NO)C(=O)NC(C(=O)N1CCCC1CO)C(C)C (stereo not given)	-69*	·	-15%	-18%	·	i
O=C(CCN1C(=O)C2CC=CCC2C1=O)N1CCN(C2=NCCCC2)CC1 (stereo not given)	·	21%	·	·	·	·
CCN1CCN(c2ccc(Nc3ccnc4ccccc34)cc2)CC1	?	·	·	0%	·	·
CC(=O)c1c(C)oc2ccc(N(C(C)=O)S(=O)(=O)c3ccc(F)cc3C)cc12	2	-21%	-7%	?	-3%	i
CS(=O)(=O)N1CCc2cc(C(=O)Nc3ccc(C(F)(F)F)cc3)ccc21	-63*	14%[46.1 µM]	-14%	-9%	?	-13%
Cc1ccc2nc3c(c(Nc4ccc(C)c(C)c4)c2c1)CCC3	?	·	-29%	-12%	?	?
COCCCNCCOCCOc1ccc(Cl)cc1C(C)(C)C	?	5.8µM*	?	-25%	?	?
C#C[C@H](N)CCC(=O)O	·	0%	·	·	·	·
